# Measurements taken from the supplement of paper PMC4166925.
# ± gives the standard deviation of the averaged measurements. Whole data set: some 33,000 sequences, median “E-score (dimensionless, -0.5 to 0.5)” near -0.049, cut for the highest 2% near 0.37. The list comes from a sample in which the highest values are over-represented; it also holds similar and randomly drawn sequences.
# Test system: T1, PmTbr T-box DNA-binding domain (GST fusion)
# T1 sequence: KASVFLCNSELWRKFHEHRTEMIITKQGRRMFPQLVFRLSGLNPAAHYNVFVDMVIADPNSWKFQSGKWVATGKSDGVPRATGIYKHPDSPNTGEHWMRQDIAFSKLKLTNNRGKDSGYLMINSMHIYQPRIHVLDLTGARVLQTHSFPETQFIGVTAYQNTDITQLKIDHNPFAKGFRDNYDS
# Assay: PBM E-score of 8-mer (E-score (dimensionless, -0.5 to 0.5)); Tbr is Tbrain of the sea star Patiria miniata (Pm) or the sea urchin Strongylocentrotus purpuratus (Sp); higher = stronger binding preference
# Conditions: the construct has about 5 more residues each side
# Protocol: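 Universal protein-binding microarray (Agilent AMADID 016060, 60-bp probes with a 35-bp variable region) incubated with 200 nM GST-fused Patiria miniata Tbr T-box DNA-binding domain (residues 272-466) in PBS pH 7.5. Scored for every ungapped 8-mer (given with its reverse complement) by the Universal PBM Analysis Suite as E-score (modified Wilcoxon-Mann-Whitney enrichment, range -0.5 to 0.5; >0.45 counts as bound) and Z-score of median probe intensity. Two replicate arrays (datasets 1 and 2).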
row,Sequence,PBM E-score of 8-mer
1,ACTAGACC,-0.3241 ± 0.0027
2,CGAGGTGA,0.4396 ± 0.0012
3,GGAGGCTA,-0.209 ± 0.016
4,CCAACACG,0.274 ± 0.0077
5,GAGAACCC,-0.0803 ± 0.011
6,CAGTGCGA,0.386 ± 0.019
7,AAGTGTTC,0.298 ± 0.012
8,ACCACGCG,0.1217 ± 0.0011
9,AACAACAC,0.363 ± 0.01
10,CCCAAGTA,-0.0284 ± 0.033
11,ACTGTGAT,0.152 ± 0.046
12,AGCTCCCA,-0.308 ± 0.076
13,CCTGGAAA,-0.133 ± 0.014
14,CTGTGACA,0.3356 ± 0.0016
15,CAACTGAG,0.0533 ± 0.042
16,CGTGACCA,0.259 ± 0.018
17,AACACTCA,0.323 ± 0.0094
18,AGTTACCC,-0.0906 ± 0.018
19,GATAGCCA,-0.257 ± 0.028
20,TCGCGAAA,0.409 ± 0.025
21,CTCTCACA,0.3481 ± 0.0026
22,CAAGGGGC,-0.095 ± 0.021
23,CGCGAACA,0.328 ± 0.007
24,CCCCAGAG,-0.096 ± 0.018
25,ACAGGTTA,0.252 ± 0.022
26,AAACTTCT,-0.236 ± 0.043
27,CACTTGTA,0.0949 ± 0.008
28,AGCAACCT,-0.0154 ± 0.04

row,Sequence,PBM E-score of 8-mer
1,CACCACAC,0.367 ± 0.018
2,ATGGACTG,-0.165 ± 0.016
3,ACACTTTA,0.338 ± 0.029
4,GGTGTCAA,0.474 ± 0.0055
5,CGTGTCCC,-0.0561 ± 0.065
6,GCTAACAA,0.252 ± 0.013
7,CATGTCAA,-0.00945 ± 0.065
8,AAAAGACT,-0.205 ± 0.034
9,CAAGTGTG,0.433 ± 0.0066
10,GCTCTAGA,-0.268 ± 0.07
11,CGAGTTAG,-0.0558 ± 0.052
12,CAGTGACA,0.338 ± 0.0041
13,AAGTGTGG,0.3837 ± 0.00044
14,AGTGAGAT,0.287 ± 0.016
15,CCTAAGTC,-0.0839 ± 0.0091
16,AACACCTG,0.472 ± 0.0011
17,CCACCTAG,0.264 ± 0.0049
18,GATACTTA,-0.121 ± 0.055
19,GTGTCAGA,0.3931 ± 0.00061
20,CAGTAAAC,-0.125 ± 0.0037
21,AGTGTTCC,0.0364 ± 0.038
22,AACTTCAC,0.0623 ± 0.061
23,ATCCCCAA,-0.227 ± 0.063
24,CACACGGC,0.0461 ± 0.026
25,CGGGTGTA,0.0538 ± 0.035
26,CACCTGAG,0.37535 ± 0.00034
27,GACACCCC,0.409 ± 0.031
